Screen size: about 6,200 compounds; about 2,900 (47%) were called active. The set was probably picked from earlier hits. The list shows a part of the results. A number with no mark means an inactive call. No stated cut-off is given here; in the data, active means inhibition above about 50%; inactive means the rest.
Test: Mycobacterium tuberculosis growth inhibition, primary screen (AID 1259343)
Settings: inhibition: at 10 µM, hits give high values; outcome: 10 uM
In the case of CC(NC(=O)c1cccs1)c1ccc(C(F)(F)F)cc1 (configuration not stated), the inhibition is reported as 69.9% (active).
With O=C(CCl)N1CCN(c2cccc(Cl)c2)CC1 the inhibition was 79.1% (active).
In the case of CCOC(=O)C(C#N)=CNc1nc2c(s1)CC(C)CC2 (configuration not stated), the inhibition is reported as 23.7%.
In the case of CCN1CCc2c(sc(NC(=O)c3ccc(OC)c(OC)c3)c2-c2nc3ccccc3s2)C1, the inhibition is reported as 28.1%.
With CC(C)c1ccc(-c2nnn(CC(=O)NC(C)(C)C)n2)cc1 the inhibition was 4.54%.
For COC(=O)c1ccc(CN(Cc2sccc2C)C2CC2)o1, the inhibition was 98.5% (active).
With O=C(COc1c(F)c(F)cc(F)c1F)c1ccc[nH]1 the inhibition was 65.2% (active).
CCCc1nn(-c2cccc(Cl)c2)c([O-])c1C1=C([n+]2cccc(CC)c2)C(=O)N(CC(C)C)C1=O showed an inhibition of 41.4%.
For COc1ccc(/C=C(/C#N)c2c[nH]c3ccccc23)cc1, the inhibition was 33.9%.
In the case of COC(=O)c1ccc(CNC(=O)c2ccc3c(c2)OCO3)cc1, the inhibition is reported as 55.5% (active).
O=C1NC(=S)SC1=Cc1cccc(C(F)(F)F)c1 showed an inhibition of 14.4%.
For COc1ccccc1OCCCOc1ccccc1F, the inhibition was 80% (active).
CC(C)N=C1NN=C(c2c[nH]c3ccccc23)C(c2ccccc2)S1 (configuration not stated) showed an inhibition of 2.32%.
In the case of CSc1nnc(SCc2nc3sc(C(=O)O)c(C)c3c(=O)[nH]2)s1, the inhibition is reported as 80.8% (active).
With NC(Cc1ccccc1)c1csc(Nc2nncc3ccccc23)n1 (configuration not stated) the inhibition was 89.8% (active).
Compound O=C(COc1cccc(F)c1)N1CCC(c2ccc(O)cc2)CC1 has an inhibition of 39.3%.
In the case of CC(NC(=O)c1cncc(Br)c1)c1ccc(Cl)cc1 (configuration not stated), the inhibition is reported as 86.8% (active).
For NC(=O)c1ccc(CSCc2cccc(F)c2)cc1, the inhibition was 19.5%.
In the case of CCOC(=O)c1ccc(NC(=O)N2CCN(C(=O)c3cc4ccoc4n3Cc3cccc(OC)c3)CC2C)cc1 (configuration not stated), the inhibition is reported as 85.9% (active).
With OCC1CCCN(c2ncnc3sc4c(c23)CCCC4)C1 (configuration not stated) the inhibition was 20.6%.
For NC(=S)Cc1nc2ccccc2[nH]1, the inhibition was 98.2% (active).
In the case of O=C(O[C@@H]1Cc2c(O)cc(O)cc2O[C@@H]1c1ccc(O)c(O)c1)c1cc(O)c(O)c(O)c1, the inhibition is reported as 78.4% (active).
C=C(C)CN(C)C(=O)c1coc(COc2ccc3c(c2)OCO3)n1 showed an inhibition of 26.6%.
O=C1/C(=C/c2ccc(O)cc2)C(N2CCOCC2)=NN1c1ccc([N+](=O)[O-])cc1 showed an inhibition of 36.6%.
For O=C(CCC1CCCC1)N1CCc2ccc(O)cc2CC1, the inhibition was 92.6% (active).
In the case of Oc1ccccc1CN1CCCC(Nc2cccc(F)c2)C1 (configuration not stated), the inhibition is reported as 72.9% (active).
With N#Cc1ccc([N+](=O)[O-])c(O)c1 the inhibition was 77.2% (active).
Work on COc1ccc(-c2nc(Nc3ccc(Cl)nc3)sc2C)cc1 yielded an inhibition of 25.9%.
Cc1csc(Sc2ccc(NC(=O)C3CCC3)c(C)c2)n1 gave an inhibition of 33.2%.
Work on Clc1ccc(Cn2nnc3c(SCc4cccnc4)ncnc32)cc1 yielded an inhibition of 43.6%.
Cc1ccc(CC(=O)Nc2ccccc2OC2CCCC2)s1 gave an inhibition of 10.8%.
In the case of CCN1CCc2c(sc(NC(=O)c3ccc(OC)cc3)c2-c2nc3ccccc3s2)C1, the inhibition is reported as “inactive”.
With CN=c1scc(-c2ccco2)n1N=Cc1c(O)ccc2ccccc12 the inhibition was 54.4% (active).
For CCCCCCCCCCCCC[N+](C)(C)Cc1ccccc1, the inhibition was 70.2% (active).
For Cc1cc(C)n(C(C)CNS(=O)(=O)c2ccc(Cl)cc2)n1 (configuration not stated), the inhibition was “inactive”.
In the case of COc1cccc(CC2(CO)CCCN(C(=O)Nc3cccc(C(F)(F)F)c3)C2)c1 (configuration not stated), the inhibition is reported as 11%.
For CCc1c(C)nc2c(O)cccn2c1=O, the inhibition was 92.4% (active).
For O=c1oc2ccc(O)cc2s1, the inhibition was 83.8% (active).
In the case of COC(=O)c1ccc(OC)c(CN2N=NC3C(=O)N(c4ccc(OC)c(Cl)c4)C(=O)C32)c1 (configuration not stated), the inhibition is reported as 55.6% (active).
With CC(C)(C)C(=O)C=c1[nH]c(=O)c(=Cc2c(F)c(F)c(F)c(F)c2F)s1 the inhibition was 101% (active).
For CCc1ccc(Nc2nnc(SCC(=O)NC3CCCC3)s2)cc1, the inhibition was 100% (active).
For CCSc1ncc(CN2CCN(c3nc4ccccc4o3)CC2)cn1, the inhibition was 95.3% (active).
For Clc1ccc(C2CN(Cc3cc(-c4cccnc4)no3)CCO2)cc1 (configuration not stated), the inhibition was 6.33%.
For CC(=O)c1cc(CN2CCCC(C(=O)Nc3ccc(-c4cscn4)cc3)C2)cs1 (configuration not stated), the inhibition was 70.9% (active).
Cc1ccc(S(=O)(=O)NC(C)c2ccc(Cl)cc2Cl)s1 (configuration not stated) gave an inhibition of 42.2%.
Compound C=CCC1SC(=NN=Cc2cccs2)NC1=O (configuration not stated) has an inhibition of 22.9%.
Cn1c(=NN=Cc2ccccc2C(F)(F)F)sc2ccccc21 showed an inhibition of -39.7%.
For Oc1ccc(F)cc1C1=NNC(c2ccc(Cl)cc2)C1 (configuration not stated), the inhibition was 60.6% (active).
Compound C=C(C)CN=c1scc(C)n1N=Cc1sccc1C has an inhibition of 21.6%.
In the case of COc1ccc(OC)c2c1CN(C1CCCc3ccccc31)CC2O (configuration not stated), the inhibition is reported as 95.8% (active).
In the case of Cc1ccccc1N=C1NC(=O)C(Cc2ccccc2[N+](=O)[O-])S1 (configuration not stated), the inhibition is reported as 56.7% (active).
In the case of Cc1cc2cc(NC(=O)c3ccc(CN4CC[C@H](O)C4)cc3)ccc2o1, the inhibition is reported as 91.8% (active).
For COc1ccc(CC(=O)Nc2cc(C)nn2-c2nc(C)c(C)c(=O)[nH]2)cc1, the inhibition was -19.9%.
In the case of c1csc(-c2noc(CN3CCCC(c4nc5ccccc5o4)C3)n2)c1 (configuration not stated), the inhibition is reported as “inactive”.
With CC(CCc1ccccc1)NC(=O)NCCC1CCCC1 (configuration not stated) the inhibition was -6.93%.
CCc1c(C)nc(-c2ccc(OC)cc2)nc1N1CCNCC1 gave an inhibition of 42.7%.
In the case of COc1cccc(-c2ccccc2NC(=O)C2CCN(CC(C)c3ccccc3)CC2)c1 (configuration not stated), the inhibition is reported as 74.2% (active).
In the case of O=C(CCc1ccccc1)N1CCN(c2ccc(O)cc2)CC1, the inhibition is reported as 78.6% (active).
For O=C(Nc1ccn(-c2ccccc2)n1)C1CCCC1, the inhibition was 21.5%.
With Cc1ccc(C(O)c2ncc(-c3ccc(C(F)(F)F)cc3)[nH]2)cc1F (configuration not stated) the inhibition was 61.8% (active).
With COc1ccc(OCCN2C(=O)CN(/C=C/c3ccccc3)C2=O)cc1 the inhibition was -5.21%.
With CCOc1cc(C=CC(=O)c2ccc(Cl)cc2)ccc1O the inhibition was 54% (active).
With Cc1ccc(NC(=O)c2ccc([N+](=O)[O-])s2)cc1 the inhibition was 78.9% (active).
In the case of CN(CCOc1ccccc1)C(=O)c1cc(Br)c[nH]1, the inhibition is reported as 101% (active).
With CC(=O)c1ccc(OCc2cc(C(=O)N(C)Cc3ccon3)no2)cc1 the inhibition was 80.4% (active).
In the case of CN[C@H](CC(C)C)C(=O)N[C@H]1C(=O)N[C@@H](CC(N)=O)C(=O)N[C@H]2C(=O)N[C@H]3C(=O)N[C@H](C(=O)N[C@H](C(=O)O)c4cc(O)cc(O)c4-c4cc3ccc4O)[C@H](O)c3ccc(c(Cl)c3)Oc3cc2cc(c3O[C@@H]2O[C@H](CO)[C@@H](O)[C@H](O)[C@H]2O[C@H]2C[C@](C)(N)[C@H](O)[C@H](C)O2)Oc2ccc(cc2Cl)[C@H]1O, the inhibition is reported as 49.3%.
For CCCNC(=O)C(C)NC(=O)c1ccc(Oc2ccc(F)cc2)cc1 (configuration not stated), the inhibition was 62.5% (active).
For CN(Cc1cccc(O)c1)c1nccc(CCC(F)(F)F)n1, the inhibition was 54.8% (active).
In the case of CN(CC1COc2ccccc2O1)C(=O)NCCc1ccsc1 (configuration not stated), the inhibition is reported as -41.3%.
Work on O=S(=O)(NC1CCCCCCC1)c1ccccc1F yielded an inhibition of 29.7%.
In the case of N#CC(=CC=Cc1ccc([N+](=O)[O-])o1)c1nc2ccccc2[nH]1, the inhibition is reported as 101% (active).
In the case of Cc1cc(C)c(S(=O)(=O)Nc2nc(C(F)(F)F)cs2)c(C)c1, the inhibition is reported as 78.7% (active).
Work on CC1CCCC(NC(=O)c2cncc(Br)c2)C1 (configuration not stated) yielded an inhibition of -31%.
COc1ccc(C2Oc3ccccc3C3CC(c4ccccc4)=NN32)cc1OC (configuration not stated) gave an inhibition of -33.1%.
Fc1ccccc1-c1nnn(Cc2ccc3c(c2)OCO3)n1 showed an inhibition of 48.7%.
In the case of CNC(=O)c1cnc(/C=C/C2=Cc3cc(Cl)ccc3OC2)s1, the inhibition is reported as 11.2%.
Work on S=c1nn[nH]n1-c1cccc(Cl)c1 yielded an inhibition of 10%.
For CCNC(=O)NC(=O)CSc1nnc(Nc2ccc(CC)cc2)s1, the inhibition was 66.4% (active).
With Cc1ccc(-c2c[nH]n3c(=O)cc(C(C)(C)C)nc23)cc1 the inhibition was 98.8% (active).
In the case of O=C(O)c1cnc(/C=C/c2cc(Cl)c3c(c2)OCCCO3)s1, the inhibition is reported as 85.9% (active).
With COCCCNc1ccc2c(-c3ccccc3F)noc2n1 the inhibition was 76.1% (active).
In the case of Cc1cc(C)n(CC(O)COc2ccc3c(c2)CCC3)n1 (configuration not stated), the inhibition is reported as 70.7% (active).
Compound COc1coc(CN2CCCC(CCc3ccccc3C)C2)cc1=O (configuration not stated) has an inhibition of 33.7%.
With N#CC1(NC(=O)c2ccc(-c3nc(C4CC4)no3)cc2)CCSC1 (configuration not stated) the inhibition was 80.6% (active).
Compound CN(C)C(=O)On1nnc2ccccc21 has an inhibition of 26.9%.
In the case of NC(Cc1ccccc1)c1csc(Nc2ccc(C(F)(F)F)cn2)n1 (configuration not stated), the inhibition is reported as 86.1% (active).
For Clc1cccc(CSc2ncnc3c2nnn3Cc2ccccc2)c1, the inhibition was -28%.
For Cc1c(C(=O)NC(C)c2cccc(Cl)c2)oc2c1C(=O)CCC2 (configuration not stated), the inhibition was 1.37%.
Compound Cc1ccc(C(=O)Nc2ccc(OCC#N)cc2)cc1C has an inhibition of 22%.
For O=S(=O)(Nc1ccc2ccccc2c1)c1ccc(F)c(F)c1F, the inhibition was 84.5% (active).
In the case of O=C(Nc1sc2c(c1C(=O)O)CCCC2)c1cccnc1, the inhibition is reported as 70.5% (active).
With C(=Cc1ccccc1)C=NNc1ncnc2ccccc12 the inhibition was 99.2% (active).
CN(Cc1ccc(Br)cc1)CC(O)COc1cccc(Br)c1 (configuration not stated) showed an inhibition of 46.8%.
With CN(C)C(=S)SSC(=S)N(C)C the inhibition was 102% (active).
In the case of O=C1COc2ccc(C(=O)C=Cc3ccc4ccccc4c3)cc2N1, the inhibition is reported as 62.3% (active).
Work on O=C(O)c1csc(-c2cnn(-c3ccccc3)n2)n1 yielded an inhibition of 33.6%.
Cc1ccc(CNC(=O)c2c[nH]c3c(c(C)nn3-c3ccccc3)c2=O)cc1 showed an inhibition of 49.8%.
